Source: PubChem (Broad Institute)
Compounds with a hit are over-represented: about 1.2% of the library has one in this group of screens.
RAD52 anneal inh – inhibitors of human RAD52 DNA annealing; recombinant RAD52 DNA annealing, FRET fluorescence; P43351; AID 651710; hit rate 0.46% among 360,000; inhibition, % at 18.7 µM;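 active = every replicate showing at least 50% inhibition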
Target sequence (P43351 whole entry, looked up): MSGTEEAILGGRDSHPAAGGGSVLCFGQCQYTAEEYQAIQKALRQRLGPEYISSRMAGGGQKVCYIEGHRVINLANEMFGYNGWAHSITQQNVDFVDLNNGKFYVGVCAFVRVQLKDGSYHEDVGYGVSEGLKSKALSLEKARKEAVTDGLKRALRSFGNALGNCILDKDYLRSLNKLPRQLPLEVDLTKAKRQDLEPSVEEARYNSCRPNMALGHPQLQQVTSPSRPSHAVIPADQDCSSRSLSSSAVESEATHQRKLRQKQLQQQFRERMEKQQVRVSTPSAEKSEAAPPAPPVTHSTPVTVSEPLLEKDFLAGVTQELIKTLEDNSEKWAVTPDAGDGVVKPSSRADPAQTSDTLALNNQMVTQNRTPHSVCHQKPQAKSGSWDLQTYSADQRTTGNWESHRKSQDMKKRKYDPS
NSD2 inh – NSD2 (human) methyltransferase inhibition; AID 743445; O96028; NSD2 peptide methylation, AlphaScreen, 120 min; inhibition, % at 12.5 µM; hit rate 0.54% among 310,000; in the data active = inhibition above about 50%
RAD54 branch – blocks human RAD54 Holliday junction branch migration; FAM/BHQ fluorescence; inhibition, % at 10.4 µM; hit rate 0.14% among 360,000;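 active = mean normalized replicate activity at least 40 and at least half of replicates scoring 40 or more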;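 also: inhibitors cause a drop in the FAM fluorescence signal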
N-glyco inh – blocks N-linked glycosylation in D54 reporter cells; AID 588692; reporter increase, % at 12.5 µM; hit rate 0.23% among 360,000; D54 ERlucT glycosylation luciferase reporter, 24 h; percent of 100 nM tunicamycin response;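 active = mean luciferase reporter signal, scaled so untreated is 0 and the glycosylation-blocking control 100, at or above a set limit in every replicate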;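 also: luciferase carries N-glycosylation sites so blocking glycosylation raises the light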
CASP6 VEID inh – blocks human caspase-6 cleavage activity | hit rate 0.53% among 350,000 | purified caspase-6, Z-VEID-R110 cleavage fluorescence | inhibition, % at 12.5 µM | P55212;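 active = mean inhibition across replicates at least about 35%, with every replicate also reaching that limit, limit read from the data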
Target sequence (P55212 24-179 limits assumed): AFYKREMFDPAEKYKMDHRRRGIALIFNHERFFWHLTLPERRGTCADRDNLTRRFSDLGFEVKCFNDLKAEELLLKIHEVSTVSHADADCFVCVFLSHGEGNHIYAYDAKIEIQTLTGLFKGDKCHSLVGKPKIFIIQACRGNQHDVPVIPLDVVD
Target sequence (P55212 194-293 limits assumed): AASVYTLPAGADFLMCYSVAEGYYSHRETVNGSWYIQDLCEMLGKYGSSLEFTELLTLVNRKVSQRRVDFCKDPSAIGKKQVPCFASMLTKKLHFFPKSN
AlphaScreen art – AlphaScreen assay artifact in NSD2 counter-screen. shares compounds with NSD2 inh. AlphaScreen artifact counterscreen, preloaded methylated H4 peptide. AC35, µM (series often up to 10 µM). hit rate 9.4% among 1,500. AID 1053174; call rule not given here
Of the large screens only hits and unclear results are named; the others gave an inactive call (follow-up assays come after a bar, where shown).

COc1ccccc1CNC(=O)Nc1cccs1	none (no result: RAD52 anneal inh, CASP6 VEID inh)
Cc1cccc(-c2ccc([C@H]3[C@H](CO)N4C(=O)CN(C(=O)c5ccccc5)C[C@@H]34)cc2)c1	none (no result: NSD2 inh, RAD54 branch, N-glyco inh)
Cc1cccc(C)c1NC(=O)c1c[nH]c2ccccc12	NSD2 inh 143 | AlphaScreen art inactive
C=CCn1c(SCC(=O)N2CCN(c3ccccc3)CC2)nnc1-c1ccco1	NSD2 inh 84 | AlphaScreen art inactive
COCC(=O)N1C[C@H](C)[C@@H](OC)CN(C)C(=O)c2cc(NC(=O)c3ccccc3)ccc2OC[C@@H]1C	none (no result: NSD2 inh, N-glyco inh)
CCN(CC)CCOc1ccc(C=NNc2nc3c([nH]2)c(=O)n(C)c(=O)n3C)cc1	NSD2 inh 51 | AlphaScreen art inactive
COc1cc(NS(=O)(=O)c2ccc(NC(=S)NC(=O)/C=C/c3ccco3)cc2)ncn1	NSD2 inh 150 | AlphaScreen art inactive
COc1ccc(S(=O)(=O)NCc2ccc3c(c2)OCO3)cc1OC	NSD2 inh 55 | AlphaScreen art inactive
CCCC1Nc2ccc(C(=O)O)cc2C2C=CCC12 (stereo not given)	NSD2 inh 92 (no result: RAD52 anneal inh, CASP6 VEID inh) | AlphaScreen art inactive
CN(C)CCNc1nc(-c2ccco2)c2c(c1C#N)CC(C)(C)OC2	NSD2 inh 127 (no result: RAD52 anneal inh, CASP6 VEID inh) | AlphaScreen art inactive
CC(C)CCNc1nc(-c2ccco2)c2c(c1C#N)CCCC2	none (no result: RAD52 anneal inh, CASP6 VEID inh)
CC(C)(C)/C=N/NC(=O)CNC(=O)c1ccc2c(c1)OCCO2	NSD2 inh 50 (no result: RAD54 branch) | AlphaScreen art inactive
COCCNC(=O)C[C@H]1CC[C@@H]2[C@H](COc3ccc(NC(=O)c4cnccn4)cc3C(=O)N2C)O1	none (no result: NSD2 inh, N-glyco inh)
CC[n+]1c(/C=C/Nc2ccccc2)oc2ccccc21	NSD2 inh 81 (no result: RAD52 anneal inh, CASP6 VEID inh) | AlphaScreen art inactive
Cc1cccnc1NC(=O)c1ccc(S(=O)(=O)N2CC(C)OC(C)C2)cc1 (stereo not given)	NSD2 inh 50 | AlphaScreen art inactive
CCN(CC)CCCNc1cc(C(F)(F)F)c(C#N)c2nc3ccccc3n12	NSD2 inh 56 | AlphaScreen art inactive
O=C(O)C1CC(c2ccccc2F)=NO1 (stereo not given)	NSD2 inh 108 (no result: RAD52 anneal inh, CASP6 VEID inh) | AlphaScreen art inactive
COc1cc(CCNC2=CC(=O)c3ncccc3C2=O)ccc1O	NSD2 inh 128, CASP6 VEID inh 91 (no result: RAD54 branch) | AlphaScreen art inactive
CC(C)CNC(=O)c1cnn2c(C(F)(F)F)cc(C(F)(F)F)nc12	NSD2 inh 54 | AlphaScreen art inactive
Cc1cc(SCC(=O)Nc2cccnc2Cl)nc2ccccc12	NSD2 inh 65 | AlphaScreen art inactive
C[C@@H](NC(=O)C[C@H]1C[C@H]2c3cc(NC(=O)c4cccnc4)ccc3O[C@H]2[C@@H](CO)O1)c1ccccc1	none (no result: NSD2 inh, N-glyco inh)
O=C(CN1CCOCC1)N1CCCCN2[C@@H](CO)[C@@H](c3ccc(C#Cc4ccccc4)cc3)[C@@H]2C1	none (no result: NSD2 inh, N-glyco inh)
COc1ccc(-c2csc(C(NC(C)=O)c3ccc(F)c(F)c3)n2)cn1 (stereo not given)	none
COc1ccc(O)c(/C=N/NC(=S)Nc2cccc(S(=O)(=O)N(C)C)c2)c1	none (no result: RAD52 anneal inh, CASP6 VEID inh)
Cn1c(=O)c(-c2ccccc2)nc2ccccc21	NSD2 inh 126.5 (no result: RAD52 anneal inh, CASP6 VEID inh) | AlphaScreen art inactive
CCCNC(=O)N1CC2(CN(C)C2)c2c(n(C)c3cc(OC)ccc23)[C@H]1CO	none (no result: NSD2 inh, RAD54 branch, N-glyco inh, CASP6 VEID inh)
CC(C)C1Nc2ccc(C(=O)O)cc2C2C=CCC21 (stereo not given)	NSD2 inh 58 (no result: RAD54 branch) | AlphaScreen art inactive
Cc1c(C(=O)c2no[n+]([O-])c2C(=O)c2cnn(C)c2C)cnn1C	NSD2 inh 66 (no result: RAD52 anneal inh, CASP6 VEID inh) | AlphaScreen art inactive
Cc1cccc2c(=O)c(C(=O)NCc3ccc(F)cc3)c[nH]c12	NSD2 inh 57 | AlphaScreen art inactive
Cc1cccc(-c2ccc([C@H]3[C@H](CO)N4C(=O)CN(C(=O)c5cccnc5)C[C@@H]34)cc2)c1	none (no result: NSD2 inh, RAD54 branch, N-glyco inh)
CC1=C(C)CC(C(=O)NC2CCCC2)C(C(=O)O)C1 (stereo not given)	none
O=C(O)COc1ccccc1/C=N/Nc1ccc(S(=O)(=O)Nc2ccc(Cl)cc2)cc1[N+](=O)[O-]	NSD2 inh 50 (no result: RAD54 branch) | AlphaScreen art inactive
C[C@H]1CCCCO[C@@H](CN(C)S(=O)(=O)c2cccs2)[C@@H](C)CN([C@@H](C)CO)C(=O)c2cc(NS(=O)(=O)c3ccccc3)ccc2O1	none (no result: NSD2 inh, N-glyco inh)
COc1ccc(CN(C)C[C@@H]2Oc3ccc(NS(=O)(=O)c4c(C)noc4C)cc3CC(=O)N([C@@H](C)CO)C[C@H]2C)cc1	none (no result: NSD2 inh, RAD54 branch, N-glyco inh)
O=C(Nc1cc(F)ccc1F)N1CCN(c2ccnc3cc(Cl)ccc23)CC1	NSD2 inh 61 (no result: RAD54 branch) | AlphaScreen art inactive
O=C(C[C@@H]1CC[C@H]2[C@@H](COC[C@@H](O)CN2S(=O)(=O)c2ccc(Cl)cc2)O1)NCC1CCCCC1	none (no result: NSD2 inh, N-glyco inh)
FC(F)(F)c1cc(C(F)(F)F)c2ccc(N3CCN(c4ccc(Cl)cc4)CC3)nc2n1	none (no result: RAD52 anneal inh, CASP6 VEID inh)
O=C(CCc1nnc(-c2ccccc2)o1)NCc1cc(F)ccc1F	NSD2 inh 51 (no result: RAD54 branch) | AlphaScreen art inactive
Cc1cnc(C2OCCO2)c2cccc(N)c12	NSD2 inh 156, CASP6 VEID inh 60 | AlphaScreen art inactive
COc1ccc(C)cc1NCc1ccc(OC)c(C)c1OC	NSD2 inh 79.5 | AlphaScreen art inactive
NC(=O)C1CCN(C2=C(NS(=O)(=O)c3ccccc3)C(=O)c3ccccc3C2=O)CC1	none (no result: RAD54 branch)
C[C@@H]1CN([C@H](C)CO)C(=O)Cc2cc(NC(=O)Nc3cccc4ccccc34)ccc2O[C@H]1CN(C)S(=O)(=O)c1ccc(Cl)cc1	none (no result: NSD2 inh, N-glyco inh)
CC(=O)Nc1ccc(NCc2ccc(C)s2)cc1	NSD2 inh 55.8 | AlphaScreen art inactive
COc1ccc2c3c([nH]c2c1)[C@@H](CO)N(C(=O)C1CCOCC1)CC31CCN(C)CC1	none (no result: NSD2 inh, RAD54 branch, N-glyco inh, CASP6 VEID inh)
CC(Nc1nc(-c2ccccc2F)nc2ccccc12)c1ccccc1 (stereo not given)	none
Cc1c(Cc2ccccc2)c(=O)oc2c(O)c(O)ccc12	NSD2 inh 60.7 (no result: RAD54 branch) | AlphaScreen art inactive
CCCC(=O)Nc1ccc2c(c1)OC[C@@H](C)N(Cc1nccs1)C[C@@H](C)[C@@H](OC)CN(C)C2=O	none (no result: NSD2 inh, N-glyco inh)
CCOC(=O)C(Oc1ccc2c(-c3ccc(OC)cc3)cc(=O)oc2c1C)c1ccccc1 (stereo not given)	NSD2 inh 53 (no result: RAD52 anneal inh, CASP6 VEID inh) | AlphaScreen art inactive
CCN(CC)C(=O)CSc1nc2ccccc2c(=O)n1CCC(=O)NCc1ccc(F)cc1	NSD2 inh 121 (no result: RAD52 anneal inh, CASP6 VEID inh) | AlphaScreen art inactive
Cc1ccccc1N(C(=O)c1snc(C(N)=O)c1N)C(C)C(=O)NC1CCCCC1 (stereo not given)	NSD2 inh 78.2 | AlphaScreen art inactive
CCCCN(C)C(=O)C1CCN(Cc2cccc(OCc3ccccc3)c2)CC1	NSD2 inh 73 | AlphaScreen art inactive
Cc1cc2c(N)cccc2nn1	NSD2 inh 98.8 (no result: RAD52 anneal inh, CASP6 VEID inh) | AlphaScreen art inactive
COc1ccc(-c2nnc3n2N=C(C)CS3)cc1	NSD2 inh 68 (no result: RAD52 anneal inh, CASP6 VEID inh) | AlphaScreen art inactive
CC1(C)C2CCC1(C)C(OC(=O)CSc1nc(N)cc(=O)[nH]1)C2 (stereo not given)	NSD2 inh 80.2 (no result: RAD52 anneal inh, CASP6 VEID inh) | AlphaScreen art inactive
CN(C)CCOc1ncnc2c1oc1ccccc12	none (no result: RAD52 anneal inh, CASP6 VEID inh)
COCC(=O)Nc1ccc2c(c1)[C@H]1C[C@@H](CC(=O)NCc3ccccc3OC)O[C@@H](CO)[C@H]1O2	none (no result: NSD2 inh, N-glyco inh)
S=C1NC2=C(CCCC2=C2SCCCS2)C(c2ccccc2)N1 (stereo not given)	none (no result: RAD54 branch)
Cc1cc2c(OCC(O)CNC3CCCCC3)cccc2[nH]1 (stereo not given)	NSD2 inh 54.0 (no result: RAD54 branch) | AlphaScreen art inactive
